# MsrA act = bovine MsrA enzyme activators, primary screen, biochemical, absorbance, HTS; Methionine sulfoxide reductase A (Bos taurus); 0.3% of 360,000 active; activation, % at 10.6 µM; purified bovine MsrA, absorbance read-out; in the data active = activation above about 7.5%;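 note: 0% = vehicle and 100% = reference activator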
# PLCg1 inh = PLC-gamma1 enzyme inhibitors, primary screen, biochemical, fluorescence, purified enzyme. fluorogenic substrate. inhibition, % at 12.2 µM. AID 720700, 2013. 1-phosphatidylinositol 4,5-bisphosphate phosphodiesterase gamma-1 (Homo sapiens), P19174. 0.84% of 370,000 active; in the data active = inhibition above about 9.5%
# Target sequence (P19174 whole entry, looked up): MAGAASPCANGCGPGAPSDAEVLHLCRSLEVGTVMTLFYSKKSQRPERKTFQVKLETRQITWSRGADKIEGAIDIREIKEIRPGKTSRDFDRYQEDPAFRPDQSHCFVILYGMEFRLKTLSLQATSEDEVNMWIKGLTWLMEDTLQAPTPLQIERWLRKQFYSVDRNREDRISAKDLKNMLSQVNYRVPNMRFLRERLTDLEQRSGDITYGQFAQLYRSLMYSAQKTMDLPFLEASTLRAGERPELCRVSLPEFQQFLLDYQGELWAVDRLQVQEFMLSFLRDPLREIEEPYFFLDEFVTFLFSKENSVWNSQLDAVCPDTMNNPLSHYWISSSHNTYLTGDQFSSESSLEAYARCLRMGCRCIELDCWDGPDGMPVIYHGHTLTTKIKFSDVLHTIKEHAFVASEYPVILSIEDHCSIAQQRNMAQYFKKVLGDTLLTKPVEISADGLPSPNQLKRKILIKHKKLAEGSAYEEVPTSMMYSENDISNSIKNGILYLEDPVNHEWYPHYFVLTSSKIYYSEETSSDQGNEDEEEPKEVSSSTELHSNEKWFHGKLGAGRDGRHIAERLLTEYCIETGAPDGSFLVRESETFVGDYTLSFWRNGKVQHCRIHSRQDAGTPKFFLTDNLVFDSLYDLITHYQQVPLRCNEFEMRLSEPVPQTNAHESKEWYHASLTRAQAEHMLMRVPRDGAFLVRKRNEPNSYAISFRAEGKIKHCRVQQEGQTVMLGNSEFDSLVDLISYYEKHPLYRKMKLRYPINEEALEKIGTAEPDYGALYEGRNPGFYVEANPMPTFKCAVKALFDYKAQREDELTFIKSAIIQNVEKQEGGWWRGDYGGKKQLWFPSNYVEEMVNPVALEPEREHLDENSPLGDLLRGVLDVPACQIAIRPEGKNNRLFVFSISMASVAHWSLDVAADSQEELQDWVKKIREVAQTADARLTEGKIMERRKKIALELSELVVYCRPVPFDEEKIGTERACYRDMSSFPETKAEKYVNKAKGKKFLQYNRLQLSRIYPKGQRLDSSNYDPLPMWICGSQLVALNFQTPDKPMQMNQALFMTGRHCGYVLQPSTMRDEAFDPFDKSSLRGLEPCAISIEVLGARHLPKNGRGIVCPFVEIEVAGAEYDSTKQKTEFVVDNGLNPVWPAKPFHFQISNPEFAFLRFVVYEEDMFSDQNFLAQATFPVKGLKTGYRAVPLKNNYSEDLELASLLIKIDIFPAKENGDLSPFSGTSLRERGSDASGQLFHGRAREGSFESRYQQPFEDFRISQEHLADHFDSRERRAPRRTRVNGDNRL
# MsrA inhibitor = bovine MsrA enzyme inhibitors, primary screen, biochemical, absorbance, HTS. 0.75% of 360,000 active. inhibition, % at 15.5 µM. Methionine sulfoxide reductase A (Bos taurus). AID 651718, 2012. purified bovine MsrA, absorbance read-out;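 note: 0% = vehicle wells with enzyme and 100% = reference inhibitor wells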
# PLC-beta3 inh = human PLC-beta3 inhibitors, primary screen, biochemical, fluorescence; 1-phosphatidylinositol 4,5-bisphosphate phosphodiesterase beta-3 (Homo sapiens), Q01970; Purified PLC-beta3, fluorogenic substrate; inhibition, % at 12.2 µM; 0.18% of 370,000 active; in the data active = inhibition above about 11%;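 note: 0% = median of compound wells on plate and 100% = full blocker control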
# MsrA inh confirm = bovine MsrA inhibitors, retest, confirmation, biochemical, absorbance, HTS; 41% of 2,300 active; inhibition, % at 15.5 µM; shares compounds with MsrA inhibitor; purified bovine MsrA, absorbance read-out; AID 651822, 2012;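 note: coupled to thioredoxin reductase with NADPH and selenocystamine and DMSO as substrate; 0% = vehicle only and 100% = full effect of reference inhibitor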
# * = called active by the depositor; i = inactive; x = no result shown. The list is not random: actives were taken first. Their share in the collection is about 1.9%. Cut-off read from the data, not from the text of the source, unless noted: active = inhibition above about 4.5%; inactive = the rest.
SMILES,MsrA act,PLCg1 inh,MsrA inhibitor,PLC-beta3 inh,MsrA inh confirm
O=C(CNc1cccc2ccccc12)N/N=C/c1ccc(C(=O)O)cc1,-5,-10,1,-11,x
CCOc1ccc2c(ccc(/C=C/c3cc(C)c4cccnc4c3O)[n+]2C)c1,1,x,x,x,x
CCSc1ccc([C@@H]2[C@@H]3C(=O)N(CC)C(=O)[C@@H]3[C@]3(C(=O)OC)CCCCN23)cc1,-4,1,0,-2,x
CC1(C)C2CCC(CN=C(N)CSS(=O)(=O)O)C1C2 (stereo unspecified),-9,4,21*,-3,8.8*
CN1/C(=C\C=Nc2cc(S(=O)(=O)N3CCOCC3)ccc2N2CCOCC2)C(C)(C)c2ccccc21,-1,-8,7.6*,-9,2
OCCCN=c1cc(-c2ccccc2)oc2ccc(Cl)cc12,-4,-3,4.8*,-1,4
CN(CCOC(=O)CSc1ccccc1)C1CN(Cc2cn(Cc3ccccc3F)nn2)S(=O)(=O)C1 (stereo unspecified),x,0,x,-2,x
Cc1ccc(/C=N\Nc2cn[nH]c(=O)c2Cl)cc1,-6,-50,7.8*,-65,6.6*
COc1ccc(/C=N/NC(=O)c2cc3cc(OC)c(OC)cc3[nH]2)cc1,-1,-112,5.3*,-139,7.8*
CCOCCCNC(=S)N(Cc1ccccc1)Cc1nc2ccccc2c(=O)[nH]1,-5,-30,1,-40,x
CC(=O)c1ccc(N2CCN(C(=O)c3ccc(Cn4c(=S)[nH]c5ccc(N6CCOCC6)cc5c4=O)cc3)CC2)cc1,-5,i,5.0*,i,4.8*
COc1ccc(/C=C(/C#N)C(=O)Nc2ccc(C)cc2C)cc1C(=O)O,-3,-2,7.0*,0,6.1*
Cc1cc(C)c2nc(C(F)(F)F)nc(N3CC(C)OC(C)C3)c2c1 (stereo unspecified),-2,0,14*,-5,21*
CCCCNc1cccc2c1S(=O)(=O)N[C@H](Cc1ccccc1)CO2,x,-1,1,3,x
CCCCNC(=O)C[C@H]1C[C@@]2(C(=O)OC)C(=C[C@H](COCc3ccccc3)O[C@@H]2C)N(CCc2ccc(OC)c(OC)c2)C1=O,x,0,x,2,x
COc1ccc(/C=C(/NC(=O)c2ccco2)C(=O)Nc2ccc(C(=O)O)cc2)cc1,-1,0,6.2*,-7,2
O=C(COc1ccc2oc(-c3ccco3)cc(=O)c2c1)N1CCCCC1,-6,i,4.7*,i,3
Cn1cc(-c2csc(C(O)c3ccc(F)cc3)n2)cn1 (stereo unspecified),-10,0,0,1,x
O=C(CCc1ccccc1-c1ccccc1CCNC(=O)c1cccc(F)c1)NCc1ccccc1,x,-1,x,-1,x
COc1c(OC(C)=O)ccc(/C=C/c2ccc3cccc(OC)c3n2)c1[N+](=O)[O-],-11,4,2,3,x
COc1ccc(S(=O)(=O)N2CCN(C3CCCCCCC3)CC2)cc1,1,1,1,2,x
CN(Cc1ccco1)C(=O)[C@@H](Cc1ccccc1)NC(=O)[C@H]1O[C@@H](n2ccc(=O)[nH]c2=O)[C@H](O)[C@@H]1O,x,5,0,7,x
CC(=O)c1sc(NC(=O)c2ccc(Br)o2)nc1C,-5,-14,5.6*,-16,3
CC(=O)C1=C(O)C(=Cc2ccccc2)OC1=O,-3,-38,3,-54,x
CCOC(=O)N1CCN(C(=O)c2cc3ccccc3o2)CC1,-2,-2,0,-6,x
SMILES,MsrA act,PLCg1 inh,MsrA inhibitor,PLC-beta3 inh,MsrA inh confirm
CCCC1=[N+](CC(=O)c2ccccc2)CCn2c(C)ccc21,-2,-92,5.2*,-105,4.6*
C=CCn1c(-c2ccccc2)nc(=S)c2c1CC(C)(C)OC2,-4,0,5.1*,-10,4
Nc1ccc(S(=O)(=O)NC2=NCCCCC2)cc1,-2,2,0,-8,x
CCN(CC)S(=O)(=O)c1ccc(N/N=C/c2ccccc2OCC(=O)O)c([N+](=O)[O-])c1,-10,6,5.6*,-2,2
COC(=O)c1cc(C(=O)Nc2nnc(CC(C)C)s2)cc([N+](=O)[O-])c1,-5,0,0,3,x
Cc1ccc(N=Nc2c(N)nn(-c3ccccc3)c2N)cc1,-4,6,5.0*,4,2
Cc1ccccc1C(=O)/C=C1\NC(=O)CS1,-6,3,6.3*,0,6.6*
O=C(NC1=C(NC2CCS(=O)(=O)C2)C(=O)c2ccccc2C1=O)c1ccccc1 (stereo unspecified),-1,7,5.0*,3,1
CCOc1ccc(NC(=O)CN(C)C(=O)c2ccc(-c3ccc(C(C)=O)cc3)o2)cc1OCC,-3,-21,4.9*,-32,3
O=C(NCCc1c[nH]c2ccccc12)c1ccc2c(c1)ncn2C1CCCCC1,x,-1,x,0,x
Nc1cccc([N+](=O)[O-])c1,-2,2,-1,5,x
O=C(C1CC(=O)N(c2ccc3c(c2)OCCO3)C1)N1CCN(c2ccccc2O)CC1 (stereo unspecified),-7,0,0,-5,x
Cc1c(NC(=S)N/N=C/C=C/c2ccccc2)c(=O)n(-c2ccccc2)n1C,-6,-3,6.4*,-9,6.8*
N#Cc1ccc(CSc2nnc(NC(=O)c3ccc4ncsc4c3)s2)cc1,-8,-4,1,0,x
COC(=O)[C@]12C[C@H](CC(=O)N3CCCCC3)C(=O)N(Cc3ccccc3)C1=C[C@H](C1CCCC1)O[C@@H]2C,x,2,1,1,x
CC1(C)CC(=O)C(C=Nc2ccc(O)cc2)=C(O)C1,-4,-14,5.4*,-14,4
O=C1c2ccccc2NC(c2cc(Cl)cc(Cl)c2O)N1CCc1ccccn1 (stereo unspecified),x,-6,0,-7,x
O=C(O)c1cc(-c2ccc(/C=N/N3C(=O)C4C5C=CC(C6CC56)C4C3=O)o2)ccc1Cl (stereo unspecified),-4,0,5.4*,-2,7.8*
NC1=NC(=O)/C(=C/c2ccsc2)S1,-6,5,5.7*,-1,4
CC(CNC(=O)[C@@H](Cc1ccccc1)NC(=O)[C@H]1O[C@@H](n2ccc(=O)[nH]c2=O)[C@H](O)[C@@H]1O)c1ccccc1 (stereo partly specified),x,0,0,2,x
Cc1cc(-c2n[nH]c(=S)n2N=Cc2cccc(OCc3ccccc3)c2)n[nH]1,x,2,x,3,x
CC1=C(c2ccccc2)C(=O)C(C)(C)CC1=O,x,1,-1,-7,x
CN(C)c1ccc(/C=N/N2C(=S)SC(C)(C)C2N(O)C(=O)Nc2ccc([N+](=O)[O-])cc2)cc1 (stereo unspecified),-10,4,6.1*,3,2
O=C(O)COc1ccc(/C=N/NC(=O)/C(=C/C=C/c2ccccc2)NC(=O)c2ccccc2)cc1,-11,-47,8.4*,-63,7.9*
CCCCCCCCN1C(=O)[C@@H](CC(=O)NCc2ccc(C)o2)C[C@@]2(C(=O)OC)C1=C[C@H](C1CCCC1)O[C@@H]2C,x,-1,0,4,x
Cc1cc(Oc2cccc3c2S(=O)(=O)N([C@H](C)c2ccccc2)C[C@@H](COCc2ccccc2)O3)cc(C)c1C,x,0,0,-3,x
COCCNC(=O)Cn1cc(C(=O)c2ccco2)c2ccccc21,-5,-10,7.2*,-14,3
O=C(c1ccccc1F)N1CCN(c2ccc([N+](=O)[O-])c3ncccc23)CC1,-3,0,0,4,x
